# Tests used:
# Test in all cases: PBM binding z-score (relative to random genomic background probes); higher = stronger binding; sequences stand for … in GC…GCGATTGACAGCGTAGAATGAAGG
# [1] = tested on: FXR:RXRa (NR concentration 270 nM, RXRa partner concentration 90 nM)
# Outline: (§1)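 Custom Agilent 4×180K protein-binding microarrays carried double-stranded probes, each with a 34-nt variable region. These regions held direct-repeat seeds, single-nucleotide variants, half-site ablations and random human genomic background sequences. Ligand-free nuclear receptor dimers were incubated on the arrays for 1 h, antibodies against each partner (one per run) detected binding, and scanned fluorescence was regression-normalized. Binding z-scores take the random background probes as reference.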
# [2] = tested on: LXRa:RXRa (NR concentration 270 nM, RXRa partner concentration 90 nM)
# Outline: as §1
# [3] = tested on: LXRa homodimer (NR concentration 270 nM)
# Outline: as §1
# [4] = tested on: LXRb:RXRa (NR concentration 270 nM, RXRa partner concentration 90 nM)
# Outline: as §1
# [5] = tested on: LXRb homodimer (NR concentration 270 nM)
# Outline: as §1
# [6] = tested on: PPARa:RXRa (NR concentration 270 nM, RXRa partner concentration 90 nM)
# Outline: as §1
# [7] = tested on: PPARg:RXRa (NR concentration 180 nM, RXRa partner concentration 90 nM)
# Outline: as §1
# [8] = tested on: PPARg:RXRa 270nM:90nM, anti-RXR (NR concentration 270 nM, RXRa partner concentration 90 nM)
# Outline: as §1
# [9] = tested on: PPARg:RXRa 30nM:10nM, anti-RXR (NR concentration 30 nM, RXRa partner concentration 10 nM)
# Outline: as §1
# [10] = tested on: PPARg:RXRa 90nM:30nM, anti-RXR (NR concentration 90 nM, RXRa partner concentration 30 nM)
# Outline: as §1
# [11] = tested on: PPARg:RXRa DBDmut IVT, anti-RXR (DBD mutation: RXRa K156A/R161A, NR concentration 270 nM, RXRa partner concentration 90 nM)
# Outline: as §1
# [12] = tested on: PPARg:RXRa IVT, anti-PPARg (NR concentration 270 nM, RXRa partner concentration 90 nM)
# Outline: as §1
# [13] = tested on: PPARg DBDmut:RXRa IVT, anti-PPARg (DBD mutation: PPARg1 K132A/R137A, NR concentration 270 nM, RXRa partner concentration 90 nM)
# Outline: as §1
# [14] = tested on: PPARg DBDmut IVT, anti-PPARg (DBD mutation: PPARg1 K132A/R137A, NR concentration 270 nM)
# Outline: as §1
# [15] = tested on: PPARg homodimer (NR concentration 180 nM)
# Outline: as §1
# [16] = tested on: PXR:RXRa (NR concentration 270 nM, RXRa partner concentration 90 nM)
# Outline: as §1
# [17] = tested on: PXR homodimer (NR concentration 270 nM)
# Outline: as §1
# [18] = tested on: RARa:RXR (NR concentration 270 nM, RXRa partner concentration 90 nM)
# Outline: as §1
# [19] = tested on: RARa homodimer (NR concentration 270 nM)
# Outline: as §1
# [20] = tested on: RARb:RXRa (NR concentration 270 nM, RXRa partner concentration 90 nM)
# Outline: as §1
Sequence,PBM binding z-score [1],PBM binding z-score [2],PBM binding z-score [3],PBM binding z-score [4],PBM binding z-score [5],PBM binding z-score [6],PBM binding z-score [7],PBM binding z-score [8],PBM binding z-score [9],PBM binding z-score [10],PBM binding z-score [11],PBM binding z-score [12],PBM binding z-score [13],PBM binding z-score [14],PBM binding z-score [15],PBM binding z-score [16],PBM binding z-score [17],PBM binding z-score [18],PBM binding z-score [19],PBM binding z-score [20]
AGAATGAGGTTATACGTAGATCATGGAAGAAAGT,2.28,2.35,0.00529,1.76,0.0323,3.28,2.34,2.58,1.01,1.79,3.69,2.6,1.46,0.947,1.21,1.25,0.482,1.77,0.298,1.53
CATACAGGGTCAGCTAGGCCAGATTAGGGACGGC,4.11,2.99,-0.059,2.4,0.391,4.38,3.11,2.96,0.713,1.62,1.11,1.98,0.335,-0.106,1.45,2.26,-0.138,3.04,0.588,3.91
CGAACTAGGTCATCCAGGCCAGTGAATACATTGA,4.42,2.58,0.198,1.84,-0.0916,4.97,7.7,6.3,3.77,5.63,7.88,8.53,3.15,2.65,2.08,1.61,0.572,2.4,0.167,3.91
CGTCGAAGGTCAAGGTCAGTGAAAGAGACTCGAA,7.03,5.5,0.585,4.59,0.681,6.39,6.6,6.24,2.48,5.24,2.61,4.52,0.183,-0.374,2.78,4.3,0.957,4.46,1.26,5.88
CAGCCTAGGACAGGGCCAGTATAGGAGGAACGTT,-0.452,-0.926,-0.352,-0.799,-0.979,-0.804,0.36,-0.522,-0.216,-0.473,-0.459,-0.805,-1.23,-1.3,0.0188,-0.859,-0.323,-0.684,-0.467,-0.0437
ATATGTAGGTTAGCTGGGGTCATTCGGACTAGGC,4.85,5.8,3.75,4.73,1.58,5.11,5.79,5.43,3,4.4,6.85,6.3,3.21,1.98,4.23,6.74,5.39,6.34,1.19,3.05
TCTGCTAGGTCAACGATGGTCCGCTAATCTGCTA,2.99,2.08,-0.377,1.02,-0.262,3,2.07,2.75,1.9,2.22,4.07,4,-0.429,0.0666,0.694,0.998,-0.847,1.91,-0.449,3.91
CGTCCCAGGTCAGCAGGTCAGTGAAAGCGACGTG,3.56,2.34,0.419,1.95,-0.0332,3.49,2.6,2.88,0.0912,1.51,1.69,2.71,-0.717,-0.861,1.2,2.16,-0.206,3.19,0.0121,4.12
CCGACTGGGGCAAGGTTACAATAACGCACAGCCA,0.137,0.576,-0.19,0.492,-1.15,1.94,3,2.86,1.2,2.36,3.2,3.29,-0.578,-1.14,0.441,0.333,-0.113,0.945,0.189,1.38
CCTAGCAGGCCAGGGTCACGCAAGCATTTCGCTT,4.27,3.3,-0.658,3.24,-0.358,4.73,3.11,3.95,0.595,2.58,-0.356,1.95,-1.04,-1.59,1.16,3.96,-0.56,4.99,-0.191,3.4
CGTCCAAGGTCATAGGAGGTCAGTGCAGACAGAT,7.64,7.34,5.11,6.24,1.16,5.7,5.88,5.67,2.19,4.56,3.55,4.57,0.589,1.49,4.86,6.81,4.62,6.21,2.75,5.33
ATCTCGAGGTAACCAAGTTCAGTGAATGCCGAAC,0.65,1.14,0.25,0.608,-0.105,1.25,0.211,0.361,-0.167,0.304,0.433,1.72,0.594,0.0274,-0.0303,3.06,2.57,1.04,-0.305,1.5
CGTCCAAGGTCAGCAGGTCGGTGAAAGCGACGTG,5.28,3.29,-0.232,2.07,-0.502,4.33,2.97,3.45,0.508,2.15,2.81,2.89,-0.853,-0.476,2.43,2.61,-0.066,3.58,0.0156,5.19
CTACCAAGGTGAACAAGGTTGTTGATTACTATTC,0.708,0.561,-0.172,1.36,-0.417,1.53,0.7,0.746,-0.199,0.615,2.39,2.42,-0.144,0.038,0.436,1.04,0.435,0.73,0.287,1.57
CCAGACAGGCGAGAAGGTAACTCAGCCTCGATTA,-0.951,-0.595,-0.499,-0.97,-1.31,-0.764,-0.0182,-0.949,-0.723,-0.947,-0.678,-0.816,-0.981,-2.1,-0.649,-1.02,-0.455,-0.88,-0.498,-0.619
TCTGCTAGGTCAGTTGGTCAGATAACGAGCTGCC,1.05,0.831,-0.457,0.683,0.181,1.36,0.922,1.72,1.53,1.68,2.68,3.15,0.782,0.323,0.482,0.274,-0.646,0.69,-0.432,3.36
ATATGTACGTTATCGGGTCATTCAGTTTGCGCAT,2.05,2.01,1.02,2.32,1.03,2.67,1.3,1.35,0.0555,0.972,1.03,2.37,1.71,1.76,1.32,3.32,7.47,3.02,0.585,1.93
TAGCCTAGGTCATTCGGCCAGTATAGTACGCATC,4.5,3.51,1.18,2.52,0.814,3.48,2.78,2.43,0.539,1.55,1.85,2.83,-0.386,-0.398,0.361,1.39,-0.455,2,-0.658,3.6
ACTTGCGGGTCAACGAGGTTATAGCACGCGTATA,6.24,4.45,0.548,4.2,0.327,5.46,5.47,5.43,2.04,4.42,5.15,4.85,1.36,0.482,2.04,4.86,3.57,5.03,1.02,3.83
TCATATAGGTAGAAGGTGAAAGTCGGTGTGGTAA,1.26,1.21,0.0834,1.16,-0.0966,3.46,5.61,6.84,5.99,7.35,3.5,2.69,1.46,0.808,1.59,0.746,0.482,1.17,1.42,1.08
CGAACTAGGTCATTGACAGGGCAGTGAATAGTAA,4.4,3.17,0.428,1.99,-0.104,4.74,7.4,6.18,3.75,5.96,8.27,7.87,2.56,1.37,2.24,1.69,0.134,2.69,0.301,3.72
TCTTGTAGATTAATAGAGGTTAAGAAAGTGCGCT,1.31,4.17,2.85,2.28,0.623,2.07,0.283,2.2,3.11,2.59,2.32,0.996,0.986,0.929,1.23,3.4,0.795,2.2,0.565,1.21
GATACAGGGTCAGCTAGACGCCAGAGTATGGAAA,4.79,2.3,-0.39,2.07,-0.431,4.71,3.71,3.1,0.594,1.97,0.771,2.21,0.485,0.334,1.15,1.76,0.0262,2.72,-0.118,3.9
ACTATTATTTGAGACGAGGGCAACCGATAGGTTG,0.64,0.912,1.29,0.748,1.1,0.639,0.833,0.648,0.477,0.429,0.883,0.779,1.61,1.74,1.86,0.944,1.91,1.04,3.89,1.35
TCGAGTAGGTTAGGCGGGGCATTCAGCCAACATA,0.223,0.211,-0.616,0.946,0.912,0.687,-0.0188,0.886,0.825,0.705,1.73,1.84,0.466,0.361,-0.143,0.191,-0.273,0.0737,-0.554,0.48
GCGACTGAGGCAAAGCAGGTTACCATAAGGTTGG,-0.391,-0.493,-0.444,-0.567,-1.32,-0.0233,0.328,-0.42,-0.736,-0.693,0.099,-0.228,-1.27,-1.26,-0.646,-0.22,-0.398,0.0827,-0.323,-0.412

# From the supplement of paper PMC6555819
